From PubChem BioAssay (EPA / NIEHS) come the findings set out here.

What is called AC50 is the midpoint of the concentration-response curve, whichever way the signal moves.

Structures are written as SMILES. The source made the active and inactive calls. Rule for the calls: active = hit-call score of the fitted dose curve at least 0.9, where 1 is the maximum; inactive = score below 0.9.

A short description of this assay: CCTE_Shafer_MEA_dev_firing_rate_mean: CCTE's Neural Network Formation Assay for Mean Firing Rate, Shafer Lab (AID 2284031).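 For AC50: curve fitted for loss of firing so AC50 reflects decreased mean firing rate.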 Here is the method:
CCTE_Shafer_MEA_dev assay is conducted using Axion Biosystems 48 well microelectrode array (MEA) plates and Maestro recording system. Each well of the MEA plate contains a grid of 16 microelectrodes embedded in the culture surface. Electrically active cells, such as neurons, can be cultured over the electrodes, and electrical activity in these cells can be recorded extracellularly. The spontaneous firing of neurons is captured from each electrode on a microsecond timescale providing both temporally and spatially precise data. […] The CCTE_Shafer_MEA_dev assay uses primary cultures of rat cortical neurons. Recordings are made on days post-plating 5, 7, 9 and 12. As these cultures mature over time, neural networks develop functional activity and form cohesive networks in which electrical activity can be highly coordinated. CCTE_Shafer_MEA_dev_firing_rate_mean is 1 of 19 assay components of the CCTE_Shafer_MEA_dev assay. It measures the frequency of spikes (action potential firings) as the total number of spikes divided by the length of the recording in a microelectrode array (MEA) using Axion Biosystems Maestro 768 channel amplifier with the AxIS adaptive spike detector. The firing rate is averaged across the active electrodes to report a well-mean value. To collapse across multiple recordings made on days post-plating 5, 7, 9 and 12, the trapezoidal area-under-the-curve of the component is calculated.Data from the assay component CCTE_Shafer_MEA_dev_firing_rate_mean was analyzed into 1 assay endpoint. This assay endpoint, CCTE_Shafer_MEA_dev_firing_rate_mean, was analyzed in the negative analysis fitting direction relative to DMSO as the negative control and baseline of activity. Using a type of functional reporter, gain or loss-of-signal activity can be used to understand electrical activity.
On the day prior to culture, each well was coated thoroughly with 150 uL of 0.05% polyethyleneimine (PEI, Sigma Cat P3143) in 50 mM HEPES (Sigma Cat H7523) at a pH of 8. The plate was incubated at 37C for one hour. PEI was rinsed out with 500 uL of sterile water three times. Plates were stored at 4C until the day of culture. This culture was plated at a seeding density of 1.5 x 10^5 cells/well on a 48-well MEA plate, prepared as described above. Cells were administered via a 25 uL media/laminin ([…]; Sigma Cat L2020-1MG) drop directly onto the microelectrode array, as adding the cells with the laminin results in better attachment than pre-coating with laminin. After 2 hours, an additional 475 uL of cortical media was added and the cells returned to the incubator. Exposure starts at day 0 of plating and is continued over twelve days of network development until the experiment is terminated. Cells are fed with fresh medium on DIV 5 and 9, following the recordings on those days. The entire volume of media in the well is exchanged and any vehicle or compound treatment is renewed. Complete details are found in OP-NHEERL/ISTD/SBB/TJS/2015-03-r0 (available on request, email shafer.tim@epa.gov). Measurement of the electrical activity is non-invasive, and recordings can be made from the same plate over multiple different days of the culture. In cortical neurons, this allows for the measurement of extracellular action potentials over the period during which networks form in the MEA plate.
On to `COC(=O)C(F)(F)C(F)(F)C(F)(F)F`, for which the molecule was classed as inactive. The same measure, in the same setting: the entry for `O=CC(F)(F)C(F)(F)C(F)(F)F` is “inactive”; for `O=C(O)C(F)(F)OC(F)(F)C(F)(F)OC(F)(F)C(F)(F)OC(F)(F)C(F)(F)C(F)(F)C(F)(F)F` it is “inactive”; for `O=C(F)C(F)(F)C(F)(F)C(F)(F)C(F)F` it is “inactive”. As for `C=CC(F)(F)C(F)(F)C(F)(F)C(F)(F)F`, the outcome was inactive. On the same count and under the same terms, next, `CN(C)CCOC(c1ccccc1)c1ccccc1`: “inactive”. On the same count and under the same terms, next, `CC(=O)Nc1ccc(O)cc1`: “inactive”. As for `CC(C)c1c(C(=O)Nc2ccccc2)c(-c2ccccc2)c(-c2ccc(F)cc2)n1CC[C@@H](O)C[C@@H](O)CC(=O)O`, the AC50 was 13 nM (active).

Take `O=CC(F)(F)C(F)(F)C(F)(F)C(F)F`: the outcome was inactive. Regarding `COC(=O)C(F)(F)C(F)(F)C(F)(F)C(F)(F)C(F)(F)F`, the call was inactive. Still for that read-out and setting: the entry for `O=C(C=C(O)C(F)(F)F)C(F)(F)F` is “inactive”; for `O=C(OC(=O)C(F)(F)C(F)(F)F)C(F)(F)C(F)(F)F` it is “inactive”. `CN(CCO)S(=O)(=O)C(F)(F)C(F)(F)C(F)(F)C(F)(F)C(F)(F)C(F)(F)C(F)(F)C(F)(F)F`: the molecule was classed as inactive.

Turning to `O=C(CCCN1CCC(O)(c2ccc(Cl)cc2)CC1)c1ccc(F)cc1`, the AC50 was 390 nM (active).

As to `OCC(F)(F)C(F)(F)C(F)(F)C(F)(F)C(F)(F)C(F)(F)C(F)(F)C(F)(F)C(F)(F)C(F)(F)C(F)(F)F`, the molecule was called inactive.

As for `Nc1ccn([C@@H]2O[C@H](CO)[C@@H](O)C2O)c(=O)n1` (stereo partly specified), the AC50 was 471 nM (active). Consider `FC(F)=C(F)C(F)(F)C(F)(F)C(F)(F)C(F)F`, for which the result was inactive. Regarding `O=P(O)(O)CCC(F)(F)C(F)(F)C(F)(F)C(F)(F)C(F)(F)C(F)(F)C(F)(F)C(F)(F)F`, the molecule was called inactive.

For `NC(C(F)(F)F)C(F)(F)F`, the outcome was inactive. For the molecule `O=P(O)(O)CCC(F)(F)C(F)(F)C(F)(F)C(F)(F)C(F)(F)C(F)(F)F`, the molecule was classed as inactive. The same measure, in the same setting: next, `O=C(F)C(F)(F)C(F)(F)C(F)(F)C(=O)F`: “inactive”. The same measure, in the same setting: next, `O=C1NS(=O)(=O)c2ccccc21`: “inactive”. Same read-out and setting: the entry for `O=C(O)CCC(F)(F)C(F)(F)C(F)(F)C(F)(F)C(F)(F)F` is “inactive”. For `FCOC(C(F)(F)F)C(F)(F)F`, the molecule was called inactive. As to `CN(Cc1cnc2nc(N)nc(N)c2n1)c1ccc(C(=O)N[C@@H](CCC(=O)O)C(=O)O)cc1`, the AC50 was 123 nM (active). With `O=C(CC(=O)C(F)(F)C(F)(F)C(F)(F)F)c1cccs1`, the molecule was classed as inactive.
